TLR4 MyD88 comp: inhibitors of TLR4-MyD88 association in cells, primary screen, cell-based, HeLa CL3-4, BLA complementation, FRET ratio | Toll-like receptor 4 (Homo sapiens) + Myeloid differentiation primary response protein … | HeLa CL3-4 TLR4/MyD88 BLA complementation | inhibition, % at 8.4 µM | 0.18% of 200,000 active | AID 861, 2007; in the data active = inhibition above about 25%
LANA-H2B inh: blockers of LANA interaction with H2A/H2B – biochemical, FP readout, HTS, primary screen; cell-free LANA-H2A/H2B peptide, fluorescence polarization; inhibition, % (no concentration beside the values); AID 2629, 2010; 0.6% of 320,000 active; Protein LANA1 (Human herpesvirus 8 type P (isolate GK18)), Q9QR71; in the data active = inhibition mostly above about 10%, no sharp cut-off; inactive = mostly below about 6.7%
HTR2A ag: mouse Htr2a agonists via beta-arrestin recruitment, primary screen, cell-based, luminescence; CHO-K1 mHTR2A beta-arrestin complementation; percent of 30 µM serotonin response; activation, % at 7.6 µM; 0.66% of 360,000 active;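 active = activation above a run cutoff, the mean activation of all tested compounds plus 3 SD, cut at about 14% in these data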
Rtt109 Vps75: inhibitors of C. albicans Rtt109/Vps75 HAT, primary screen, biochemical, ThioGlo CoA-SH fluorescence, plate reader; AID 540336, 2011; inhibition, % at 34.9 µM; Histone acetyltransferase RTT109 (Candida albicans (strain SC5314 / ATCC MYA-2876)), …; purified Rtt109/Vps75, 4 h; 0.16% of 330,000 active;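 active = inhibition of at least 50% in every replicate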
NOD2 RIPK2 PPI: NOD2-RIPK2 binding disruptors in cells, primary screen, fluorescence, CHO cells, BLA complementation. 0.38% of 360,000 active. CCF4 ratio. Receptor-interacting serine/threonine-protein kinase 2 (Homo sapiens), O43353. AID 624267, 2012. inhibition, % at 4.98 µM; in the data active = inhibition above about 21%
TLR9-MyD88 block: inhibitors of TLR9-MyD88 association in cells, primary screen, cell-based, CHO, BLA complementation, fluorescence | inhibition, % at 4.98 µM | CCF4 FRET ratio | Toll-like receptor 9 (Homo sapiens) + Myeloid differentiation primary response protein … | 0.21% of 340,000 active;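 active = inhibition above the mean over all tested compounds plus 3 SD, cut at about 21% in these data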
OPRM1 ag: OPRM1 agonists via beta-arrestin recruitment, confirmation, counter-screen for mouse HTR2A agonist project, cell-based, luminescence, single concentration. shares compounds with HTR2A ag. U2OS OPRM1 beta-arrestin PathHunter; DMSO 0%, DAMGO 9.3 µM 100%. activation, % at 9.3 µM. 5.3% of 2,300 active;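 active = mean activation above the mean of DMSO-only wells plus 3 SD, cut at about 0.5% in these data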
m5-HT2A ag conf: mouse HTR2A agonists, beta-arrestin recruitment, confirmation, cell-based, luminescence, CHO-K1 PathHunter, triplicate | shares compounds with HTR2A ag | DMSO 0%, 30 µM serotonin 100% | activation, % at 7.6 µM | 19% of 2,300 active;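 active = mean activation across triplicates above the hit threshold derived in the original primary screen, cut at about 15% in these data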
Numbers stand for hits. Shown are actives, neighbours in structure and some others; about 1.8% of the full set was active somewhere.

Screening O=C(CN1C(=O)NC2(CCCC2)C1=O)NCc1ccc(Cl)cc1 returned LANA-H2B inh inactive, HTR2A ag 19, Rtt109 Vps75 inactive, NOD2 RIPK2 PPI inactive, TLR9-MyD88 block inactive, OPRM1 ag inactive and m5-HT2A ag conf inactive.
`COc1cccc(/C=C2\SC(=S)N(CC(=O)N(C)C3CCS(=O)(=O)C3)C2=O)c1` (stereo unspecified) gave LANA-H2B inh inactive, HTR2A ag inactive, Rtt109 Vps75 inactive, NOD2 RIPK2 PPI inactive and TLR9-MyD88 block inactive.
Screening Cc1ccc(NC(=O)CSc2nc3ccccc3c(=O)n2CCCN2CCCCC2)cc1C returned TLR4 MyD88 comp inactive, LANA-H2B inh inactive, HTR2A ag 16, Rtt109 Vps75 inactive, NOD2 RIPK2 PPI inactive, TLR9-MyD88 block inactive, OPRM1 ag inactive and m5-HT2A ag conf inactive.
For O=C(Nc1nc2ccccc2s1)c1ccc(N2CCCCC2)c([N+](=O)[O-])c1 the results were TLR4 MyD88 comp inactive, LANA-H2B inh inactive, HTR2A ag 49, Rtt109 Vps75 inactive, NOD2 RIPK2 PPI inactive, TLR9-MyD88 block inactive, OPRM1 ag inactive and m5-HT2A ag conf 18.
COC(=O)[C@@H]1C[C@@]2(O)[C@H](O)[C@H](O)[C@H](O)C[C@H]2N1CC(c1ccccc1)c1ccccc1 was read as LANA-H2B inh inactive, HTR2A ag 20.1, Rtt109 Vps75 inactive, NOD2 RIPK2 PPI inactive, TLR9-MyD88 block inactive, OPRM1 ag inactive and m5-HT2A ag conf inactive.
Screening CN(Cc1ccccc1)N=Nc1nc[nH]c1C(N)=O returned HTR2A ag 17, NOD2 RIPK2 PPI inactive, OPRM1 ag inactive and m5-HT2A ag conf inactive.
`c1ccc(CN2CCN(c3ncccn3)CC2)cc1` gave LANA-H2B inh inactive, HTR2A ag 35, Rtt109 Vps75 inactive, NOD2 RIPK2 PPI inactive, TLR9-MyD88 block inactive, OPRM1 ag inactive and m5-HT2A ag conf 98.
Screening O=C(OCCN1C(=O)c2ccccc2C1=O)c1cc(S(=O)(=O)N2CCOCC2)ccc1Cl returned TLR4 MyD88 comp inactive, LANA-H2B inh inactive, HTR2A ag inactive, Rtt109 Vps75 inactive, NOD2 RIPK2 PPI inactive and TLR9-MyD88 block inactive.
For CCOc1ccc(CCNC(=O)c2ccc3c(=O)[nH]c4c(C(=O)NC(C)C)sc(=S)n4c3c2)cc1 the results were LANA-H2B inh inactive, HTR2A ag 18.8, Rtt109 Vps75 inactive, NOD2 RIPK2 PPI inactive, TLR9-MyD88 block inactive, OPRM1 ag inactive and m5-HT2A ag conf inactive.
CCN(CC)S(=O)(=O)c1cc(NC(=O)Cc2ccc(S(=O)(=O)N3CCOCC3)s2)ccc1Cl was read as HTR2A ag inactive, Rtt109 Vps75 inactive, NOD2 RIPK2 PPI inactive and TLR9-MyD88 block inactive.
For CC(C)(C)NC(=O)CN(C(=O)CNC(=O)c1cccs1)c1ccccc1F the results were LANA-H2B inh inactive, HTR2A ag 16, Rtt109 Vps75 inactive, NOD2 RIPK2 PPI inactive, TLR9-MyD88 block inactive, OPRM1 ag inactive and m5-HT2A ag conf inactive.
`CN(Cc1ccccc1)C(=O)COc1cccnc1[N+](=O)[O-]` gave LANA-H2B inh inactive, HTR2A ag inactive, Rtt109 Vps75 inactive, NOD2 RIPK2 PPI inactive and TLR9-MyD88 block inactive.
`CC(C)c1cc(C(=O)NCc2ccc(F)cc2)c(N)s1` gave HTR2A ag inactive and NOD2 RIPK2 PPI inactive.
`COc1cc(NC(=O)c2ccc3c(SCC(=O)O)c4c(nc3c2)CCCC4)cc(OC)c1OC` gave TLR4 MyD88 comp inactive, LANA-H2B inh inactive, HTR2A ag 15, Rtt109 Vps75 inactive, NOD2 RIPK2 PPI inactive, TLR9-MyD88 block inactive, OPRM1 ag inactive and m5-HT2A ag conf inactive.
`O=C(CCS(=O)(=O)c1ccccc1Cl)NC1CCCCCC1` gave LANA-H2B inh inactive, HTR2A ag 21, Rtt109 Vps75 inactive, NOD2 RIPK2 PPI inactive, TLR9-MyD88 block inactive, OPRM1 ag inactive and m5-HT2A ag conf inactive.
Screening Cc1ccccc1NC(=O)CS(=O)(=O)c1cn(CC(=O)N2CCOCC2)c2ccccc12 returned TLR4 MyD88 comp inactive, LANA-H2B inh inactive, HTR2A ag inactive, Rtt109 Vps75 inactive, NOD2 RIPK2 PPI inactive and TLR9-MyD88 block inactive.
Screening COc1cc(/C=C/C(=O)c2c(O)ccc3c(C)cc(=O)oc23)ccc1O returned TLR4 MyD88 comp inactive, LANA-H2B inh inactive, HTR2A ag inactive, Rtt109 Vps75 inactive, NOD2 RIPK2 PPI inactive and TLR9-MyD88 block inactive.
Cc1ccc(S(=O)(=O)NCC(=O)NCC(=O)N(C)Cc2ccc3ccccc3c2)cc1C was read as LANA-H2B inh inactive, HTR2A ag inactive, Rtt109 Vps75 inactive, NOD2 RIPK2 PPI inactive and TLR9-MyD88 block inactive.
Screening CC(C)C[C@@H]1O[C@H](CCc2ccccc2)Cc2[nH][nH]c(=O)c21 returned HTR2A ag inactive and NOD2 RIPK2 PPI inactive.
O=C(O)CCCCCNS(=O)(=O)c1ccc2c3c(cccc13)C(=O)N2 was read as LANA-H2B inh inactive, HTR2A ag 16, Rtt109 Vps75 inactive, NOD2 RIPK2 PPI inactive, TLR9-MyD88 block inactive, OPRM1 ag inactive and m5-HT2A ag conf inactive.
Cc1ccc(Nc2nc3ccccc3c(=O)[nH]2)cc1C was read as TLR4 MyD88 comp inactive, LANA-H2B inh inactive, HTR2A ag inactive, Rtt109 Vps75 inactive, NOD2 RIPK2 PPI inactive and TLR9-MyD88 block inactive.
Screening O=C([C@H]1O[C@@H](n2ccc(=O)[nH]c2=O)[C@H](O)[C@@H]1O)N1CCC(F)(F)CC1 returned HTR2A ag inactive and NOD2 RIPK2 PPI inactive.

Compound activity deposited in PubChem BioAssay by several laboratories.
